“And” between values parts separate entries of the source, which are not always exact repeats. Identical values can stand only once. This is part of a sample that, as a whole, favours compounds with a hit. Of some 83,000 tested, about 20% had one in any assay.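 Treatment: one concentration, 48 hours, 96-well format. Scoring: percent growth, with anything below 10 considered active.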 The source made the active and inactive calls.
Each molecule was assayed on HL-60(TB) leukemia (assay: NCI-60 one-dose screen, 48 h (100 = growth as untreated, 0 = no growth, -100 = all killed)). Settings: 10 µM.
Experimental: Growth inhibition of the HL-60(TB) human tumor cell line is measured as a screen for anti-cancer activity. Cells are grown in 96 well plates and exposed to the test compound for 48 hours. Compounds are tested at a single concentration, which is 10^-5 M for most compounds. The reported endpoint is percent growth (GI% or GIPRCNT), where numbers from 0 - 100% represent growth inhibition, and numbers from -100% - 0 represent cell death. For example, a value of 40 represents 60% growth inhibition. A value of 0 means no net growth occurred over the course of the experiment. A value of -40 indicates 40% of cells at the beginning of the experiment died by the end of the experiment. A value of -100 means all cells are dead at the end of the experiment.
NCI-60 Human Tumor Cell Lines Screen was performed using the standard one-dose NCI protocol, which is described in more detail at https://dtp.cancer.gov/discovery_development/nci-60/default.htm.
Compounds with GIPRCNT values below 10 were considered active. Activity score was based on GIPRCNT using the following formula: […]
Score is 0 for GIPRCNT values of 100 or above, 50 for GIPRCNT values of 0, and 100 for GIPRCNT values of -100.
O=C(O)CCCc1ccc(N(CCCl)CCCl)cc1 was tested, and the growth was 19.6% (inactive).

Same assay, conditions: 10 µM unless noted
In the case of OC[C@@H](O)[C@@H](O)CO, the growth is reported as 92.4% (inactive).
With CC1(C)C2CCC1(CS(=O)(=O)O)C(=O)C2 (stereo unspecified) the growth was 104% (inactive) and 80.1% (inactive).
In the case of C/C(=N/OC(=O)N(C)C)c1ccc(Cl)c(Cl)c1, the growth is reported as 112% (inactive).
In the case of CN(C)[C@@H]1C(=O)C(C(N)=O)=C(O)[C@@]2(O)C(=O)C3=C(O)c4c(O)ccc(Cl)c4[C@@](C)(O)[C@H]3C[C@@H]12, the growth is reported as 100% (inactive).
C/C=C(/C)C(=O)O[C@H]1CC[C@@]2(C)[C@@H]3CC[C@H]4[C@]5(O)C[C@H](O)[C@@]6(O)[C@@H](CN7C[C@@H](C)CC[C@H]7[C@@]6(C)O)[C@]5(O)C[C@@]42O[C@@]13O was tested, and the growth was 128% (inactive).
O=c1c2ccccc2nc(-c2ccccc2Cl)n1-c1nnc(C(F)(F)F)s1 was tested, and the growth was 1.24% (active).
S=P(SP(=S)(c1ccccc1)c1ccccc1)(c1ccccc1)c1ccccc1 was tested, and the growth was 48.5% (inactive).
In the case of O=C(O)C(O)c1ccc(Cl)cc1 (stereo unspecified), the growth is reported as 101% (inactive).
In the case of O=C1NC(=O)C(=Cc2ccccc2)C(=O)N1, the growth is reported as 68.3% (inactive) and 105% (inactive).
For C[C@]12CCc3sc(Nc4ccc(F)cc4)nc3C1=CC[C@@H]1[C@@H]2CC[C@]2(C)C(=O)CC[C@@H]12, the growth was 49.8% (inactive).
O=S(=O)(O)c1ccc(Cl)cc1 was tested, and the growth was 89.1% (inactive).
With O=[N+]([O-])c1c(Cl)cc(Cl)c([N+](=O)[O-])c1Cl the growth was 85.2% (inactive).
c1ccc2nc(-c3ccc4ccccc4n3)ccc2c1 was tested, and the growth was 101% (inactive).
With O=C(O)c1ccc(=O)[nH]c1 the growth was 109% (inactive) and 102% (inactive).
For COc1cc(/C=C\[N+](=O)[O-])ccc1OCc1ccccc1, the growth was 3.4% (active).
In the case of ClC1OC(Cl)(Cl)C(Cl)(Cl)OC1(Cl)Cl (stereo unspecified), the growth is reported as 125% (inactive).
With Nc1ccc(P(=O)(O)O)cc1 the growth was 136% (inactive) and 106% (inactive).
With N[C@@H](CCC(=O)CCl)C(=O)O the growth was 101% [20 µM] (inactive).
Cc1ccc(P(=O)(O)O)cc1 was tested, and the growth was 107% (inactive).
For CC[C@H](CC[C@@H](C)[C@H]1CC[C@H]2[C@@H]3CC[C@H]4C[C@]5(CC[C@]4(C)[C@H]3CC[C@]12C)OO[C@](C)(C(F)(F)F)O5)C(C)C, the growth was 106% (inactive).
COc1ccc2c(c1)c(-c1nc(-c3c[nH]c4ncccc34)cs1)cn2CCCCN1CCOCC1 was tested, and the growth was 7.66% (active).
Cc1nc2ccccc2c(=O)n1-c1ccccc1F was tested, and the growth was 89.3% (inactive).
For O=C(NC(Cl)=C(Cl)Cl)P(=O)(c1ccccc1)c1ccccc1, the growth was 110% (inactive).
In the case of C[Se]/C=C1/C(=O)N(c2c(Cl)cccc2Cl)c2ccccc21, the growth is reported as -39.7% (active).
For C=C1C(=O)OC2CC3(C)OC3C3OC3C3=CC(OC3=O)C12 (stereo unspecified), the growth was -17.4% (active) and 3.33% (active).
With O=C=Nc1ccc(Br)cc1 the growth was 96.4% (inactive).
In the case of CC[C@H](C)[C@H](NC(=O)[C@H]1CCCCN1C)C(=O)N(C)[C@H](C[C@@H](OC(C)=O)c1cccc(C(=O)N[C@@H](Cc2ccccc2)C[C@H](C)C(=O)OC)n1)C(C)C, the growth is reported as -42.9% (active).
For N#CCN(CC#N)[N+](=O)[O-], the growth was 115% (inactive).
In the case of CC/C(Cc1ccccc1)=C(\c1ccc(OCCN2CCCC2)cc1)c1ccc(OC(=O)NCc2ccccc2)cc1, the growth is reported as -1.94% (active).
In the case of CC(C)c1cccc(C(C)C)c1O, the growth is reported as 97.9% (inactive) and 85.9% (inactive).
With C[N+]1(CC#CC[N+]2(C)CCCC2)CCCC1 the growth was 94.1% (inactive).
Cc1cc(N)ccc1N was tested, and the growth was 100% (inactive).
For O=C(O)CNCP(=O)(O)O, the growth was 95.8% (inactive).
In the case of COC1C(O)CC(OC2CC(Oc3cc4cc5c(c(O)c4c(O)c3C)C(=O)[C@@H](OC3CC(OC4CC(OC6CC(C)(O)C(OC(C)=O)C(C)O6)C(O)C(C)O4)C(O)C(C)O3)[C@H]([C@H](OC)C(=O)[C@@H](O)[C@@H](C)O)C5)OC(C)C2OC(C)=O)OC1C (stereo partly specified), the growth is reported as -23.8% (active).
In the case of CSc1cc(/C=C(\C)[C@@H]2C[C@@H]3O[C@]3(C)CCC[C@H](C)[C@H](O)[C@@H](C)C(=O)C(C)(C)[C@@H](O)CC(=O)O2)n(CCNC(=O)OC(C)(C)C)n1, the growth is reported as 8.76% (active).
In the case of O=[N+]([O-])c1cc(Cl)c(Cl)cc1Cl, the growth is reported as 114% (inactive).
In the case of CC(=O)Nc1nc2c(s1)C1=CC[C@H]3[C@@H]4CC[C@H](OC(C)=O)[C@@]4(C)CC[C@@H]3[C@@]1(C)CC2, the growth is reported as 43.4% (inactive).
With CCN1C(=O)NC(=O)C(C)(N2C(=O)c3c(F)c(F)c(F)c(F)c3C2=O)C1=O (stereo unspecified) the growth was -70.3% (active).
CC/C(=C(\c1ccc(OCCN2CCOCC2)cc1)c1ccc(OC(=O)Cc2ccccc2)cc1)c1ccc(Cl)cc1 was tested, and the growth was 95.5% (inactive).

Same assay, conditions: 75 µM
For O=C(O)CCCc1ccc(N(CCCl)CCCl)cc1, the growth was 3.35% (active).
